Laboratory results: the supplement of paper PMC10681739

Columns and labels:
ETS1 [1] = molecular target: T1, ETS1 (UniProt P14921); assay: ETS1 binding intensity (PBM fluorescence), ETS1 alone (arbitrary fluorescence units); higher = stronger binding; settings: ETS1 concentration 1 nM; RUNX1 concentration 0 nM
T1 sequence: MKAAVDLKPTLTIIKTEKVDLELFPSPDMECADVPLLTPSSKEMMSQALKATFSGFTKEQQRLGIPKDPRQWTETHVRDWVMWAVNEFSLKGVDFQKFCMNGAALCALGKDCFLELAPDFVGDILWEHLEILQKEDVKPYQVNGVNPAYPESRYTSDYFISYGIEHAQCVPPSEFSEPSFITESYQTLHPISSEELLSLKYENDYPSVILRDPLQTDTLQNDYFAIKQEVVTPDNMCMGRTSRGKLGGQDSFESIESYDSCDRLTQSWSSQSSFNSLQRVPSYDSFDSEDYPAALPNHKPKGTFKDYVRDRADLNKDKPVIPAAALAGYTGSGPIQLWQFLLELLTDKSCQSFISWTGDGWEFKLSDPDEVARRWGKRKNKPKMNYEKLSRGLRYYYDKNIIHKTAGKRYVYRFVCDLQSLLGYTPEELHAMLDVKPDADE

RUNX1 [2] = molecular target: RUNX1 (UniProt Q01196); assay: RUNX1 binding intensity (PBM fluorescence), RUNX1 alone (arbitrary fluorescence units); higher = stronger binding; settings: RUNX1 concentration 2 nM; ETS1 concentration 0 nM
Chain of RUNX1 (Q01196 whole entry): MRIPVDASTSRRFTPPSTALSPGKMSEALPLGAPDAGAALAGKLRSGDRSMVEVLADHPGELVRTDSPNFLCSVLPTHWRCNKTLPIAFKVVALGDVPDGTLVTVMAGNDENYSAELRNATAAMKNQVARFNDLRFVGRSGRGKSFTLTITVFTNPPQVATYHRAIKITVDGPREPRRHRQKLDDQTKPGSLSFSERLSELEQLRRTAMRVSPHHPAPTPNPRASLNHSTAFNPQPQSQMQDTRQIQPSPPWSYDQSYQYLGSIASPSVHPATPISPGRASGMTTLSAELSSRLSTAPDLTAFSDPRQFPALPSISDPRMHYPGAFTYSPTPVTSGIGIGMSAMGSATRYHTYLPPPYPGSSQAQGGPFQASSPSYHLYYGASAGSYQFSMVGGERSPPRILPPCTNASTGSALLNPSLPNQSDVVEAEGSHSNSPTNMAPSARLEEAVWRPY
Experimental: (§1)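 Cooperative gcPBM on 36-bp genomic probes with neighbouring ETS1 and RUNX1 sites. Recombinant human RUNX1 (2 nM) was incubated alone or with ETS1 (25 nM) and detected with anti-RUNX1 antibody plus Alexa488 secondary. Values are medians over 4 replicate spots; the RUNX1+ETS1 data were normalised to the RUNX1-only data. The probes sit in constant array flanks that are not printed.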

ETS1 [3] = molecular target: T1, ETS1; assay: ETS1 binding intensity (PBM fluorescence) in presence of RUNX1, normalised to ETS1-only experiment (arbitrary fluorescence units); higher = stronger binding; settings: ETS1 concentration 1 nM; RUNX1 concentration 25 nM
RUNX1 [4] = molecular target: RUNX1 (UniProt Q01196); assay: RUNX1 binding intensity (PBM fluorescence) in presence of ETS1, normalised to RUNX1-only experiment (arbitrary fluorescence units); higher = stronger binding; settings: RUNX1 concentration 2 nM; ETS1 concentration 25 nM
Experimental: as §1
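Wherever RUNX1 binding intensity (PBM fluorescence) in presence of ETS1, normalised to RUNX1-only experiment is given: Full-length recombinant human ETS1 or RUNX1 bound to double-stranded 36-bp genomic probes on microarrays, detected by protein-specific primary antibody and Alexa488 secondary, spot fluorescence as median of four replicate spots.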
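Wherever RUNX1 binding intensity (PBM fluorescence), RUNX1 alone is given: Full-length recombinant human RUNX1 bound to double-stranded 36-bp genomic probes on a high-density microarray, scored as Alexa488 fluorescence per spot via anti-RUNX1 antibody, median of four replicate spots.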

Sequence | ETS1 binding intensity (ETS1 [1]) | RUNX1 binding intensity (RUNX1 [2]) | ETS1 binding intensity (ETS1 [3]) | RUNX1 binding intensity (RUNX1 [4])
GATGCTCTAACAGGAAGTGGGTTAAGGAGCTGCACT | 12200 | 673 | 14100 | 2390
ACCTGAGCAGGAAGTAGCTGAGGTCGCGGTGCAGCA | 2940 | 730 | 3750 | 1080
CAGGTGTTCAGGAAACAAAACCACAGACTTTTTCAC | 562 | 4690 | 2370 | 6800
TTAAACACGGAAGTGCATCGGTTGTTGTGGTTATTC | 1260 | 845 | 4360 | 1150
CCTTTCCGCGAGACCTTCCGCGGTTATCCAGCGAGT | 372 | 1160 | 481 | 1510
TGGAAGCGGCTTCCGGGGTGAATGCGGTTGGATCGT | 1150 | 1030 | 3990 | 3030
GAGGACTTCCGGGTGCGTGTGATATCTGCGGGCCCG | 802 | 703 | 793 | 2110
TGTATAACATCCTCATGTTCTGTGGGTGAGTTGAGC | 481 | 824 | 356 | 871
CTACCCTCCCTCTTCCTGTGGTTTCTCAAACATGTC | 729 | 2470 | 937 | 5090
CCCTCACCCCAGCTTTCCTGTGGTTAACCAAACCCC | 518 | 7290 | 822 | 9960
GGCATTCACTTCCGGTCTGGGGCCTGCGGCGGCGGC | 18600 | 793 | 19400 | 2260
TCAGGGGTGGGAGGAAGTGGTTAGGATCAGCCTGGG | 1910 | 776 | 3120 | 2680
GACGGGAGCACCGGAAGCGGTCTTTCCCCGAGCGGA | 12900 | 736 | 12500 | 2370
GTATGGGAAGTGATCTGGCTGCAAACCGCAAGAGAG | 549 | 4520 | 2730 | 7290
AGCCACATCCTCCCTTAGGTCTGACCGCAGCTTAAC | 381 | 4190 | 2170 | 5430
TCCGGAAATAGATAATATCTAGTTAAACCTCAAAAT | 1540 | 786 | 2850 | 965
GCAGCTGCAAACAGGAAACCACAGCAGCGTAGCGGA | 2910 | 962 | 8470 | 1710
CCAAAAACCCCAGGAGGATGTGGTGAGGAGGGAAGG | 1110 | 831 | 2590 | 1040
TGGCTGTGAGCTGCAGGATGTGGTCAGGAGAGGAAG | 2180 | 804 | 19700 | 2310
AATGCCGGATATTGGTTCTGGTAAGCCACAAAAAAG | 1720 | 836 | 4090 | 1390
CTCAGCTCCGCGGAAGTTGCGGTAAGTGGAGCTTTG | 962 | 2210 | 8730 | 5790

Sequence | ETS1 binding intensity (ETS1 [1]) | RUNX1 binding intensity (RUNX1 [2]) | ETS1 binding intensity (ETS1 [3]) | RUNX1 binding intensity (RUNX1 [4])
GCTGCAGCAGGCGGGAAGTCTGCGGTTCGCGGGCTC | 622 | 1150 | 6590 | 1830
ATGCTAGAAAGCAGGAAGCCACAGACACGCCCCAAC | 1180 | 857 | 1120 | 875
AACTTAGCTTCCGGGAAGAAGGCGAGCGGTGGGAGG | 780 | 735 | 724 | 1400
GCGGCGAACCGGACGCCCCAACCACCCGCCCCCCAC | 1710 | 987 | 1470 | 1060
AGGTTGAAAGCACTTCCGCTGCGGCCCCCGTAGGAA | 3040 | 833 | 3460 | 1520
CACTGCGGAAGCAGTGTAGAGAGGTGGTTATCAGTG | 707 | 784 | 680 | 921
CCGGGTAGGATCCGGTTGCCTTTCTGCGGTGGAGGA | 410 | 848 | 798 | 1480
ACAAGAGGAAGTGAGTCTACCCATGATGCGGTCACA | 707 | 891 | 4460 | 1440
ACACCCCAGGCAGGATGTGGTAGGGGTTGCCCCAGA | 2740 | 741 | 5030 | 2080
TACCTACAGGAAATGAGACACACCGCAGGCCGATCC | 2130 | 868 | 7670 | 1770
GAGCAGGAAGCACCCCCAGCACAGGCCTGCGGTGAG | 438 | 741 | 1350 | 911
CCGCTTCCGGGACGCGAATCGCTCTGCGGCTGCGTC | 556 | 832 | 722 | 2080
CAACTTCCGGGGCCGGTTGCCTGGCAACCGCAGGAG | 812 | 965 | 3940 | 3790
TGTGATAAGGATGTTCGTGTGCCTTGTGGTCAGGTG | 623 | 889 | 1710 | 905
TATTTCCTGTGCACAGAAGCAGCTGGGCCGCAGAGT | 557 | 697 | 680 | 1940
CAGAGAGAGGCCACATCCCTGTGGTCACACATACCC | 428 | 980 | 590 | 1030
GAGCAGTGGTGGGAAATGTGGGGTTGGGGGTAAAGG | 493 | 874 | 390 | 843
TAAGCAGGGAATAGAGGAAGTGGTTTTGTCTCAGGC | 3270 | 779 | 7880 | 1780
TTCATCTCTCACTTCCTGTGGTGACGGCTGACGGGG | 4120 | 1030 | 4690 | 1660
ACCACCCACTTCCCGCGCAGTTCCAAACCGCGACCA | 302 | 1590 | 795 | 5270
GAAAACACAGGAAGCCGTCCGCGCAACCGCGTTGCA | 1520 | 840 | 2160 | 1150

Sequence | ETS1 binding intensity (ETS1 [1]) | RUNX1 binding intensity (RUNX1 [2]) | ETS1 binding intensity (ETS1 [3]) | RUNX1 binding intensity (RUNX1 [4])
TTCTGTAGCTTAGGATGTGGGTTTCTTTGTTTCTGA | 452 | 926 | 1020 | 1030
CCGCGAGCCGTCACTTCCTGTGGGCTGGGCCGAGCC | 1910 | 924 | 2470 | 1940
TTTCCACTTCCTGTTCTACTTGTGGCTACTGACTCA | 2530 | 1100 | 2890 | 3380
TTTCTGACTTCCTGTGTGCTTCAGAAACCTCAATGA | 2020 | 830 | 2570 | 2110
AACTAGAGCGTCATTTCCTGTGGGTACAAGTCCAGT | 1640 | 842 | 2400 | 1370
AACCTGCAGACTTCCTGCCATGTGACCACAGGGTCT | 901 | 915 | 3140 | 2160
TCCTGGCAGAGACCGGAAGTGCGGTCCGCGGAGCGT | 28200 | 739 | 43300 | 1800
GGGCCAGAGACGCCGGAAGTGACCGCGCGGTGCGCC | 11700 | 729 | 18400 | 1210
CTGAGCAAAAGGAGGAAGCTGTGGTCTGTGTACCCA | 606 | 810 | 1800 | 945
GAGAAAAGAGACTGAGGATGTGGTTTGGGGTGTGGG | 661 | 844 | 6260 | 1050
TTACGTTAAGGAGGAAACTCTGTGGTTAAACTGTAG | 597 | 1230 | 2050 | 1810
TTCACAACACAGGATGTGCGGTATTATACGGCAAAG | 5120 | 898 | 11200 | 2390
CCCTACTCAGGAGGATGTGGTTGGAGAACCCGCTGA | 815 | 755 | 2260 | 1300
CTTAAATGGGAAATGTAGGTGTGGTTAAGTCACAAA | 558 | 859 | 556 | 915
CTTTTCCATGCAGGAAGTGGTTTTTAGAGTGTAGAG | 7750 | 896 | 20100 | 2920
CGGCATCTGACAGGATGTGGGCAGGGAGAGAGAGAC | 3780 | 1270 | 9220 | 4210
GTGACGGATATCCACCGGGCCCTGTGGTTTCCAACA | 394 | 822 | 1200 | 986
AGGTACCAGGCCCGGAAACCACGGAAAGGGGAACTT | 3050 | 862 | 5500 | 1100
TACTAGTTTGGGGCATCCTGTGGTATAGGGGAAGCA | 4100 | 797 | 4560 | 1080
GGAGGAAGAGGAGGATGTGGTGAGCCGCTCCCCGCC | 923 | 782 | 1870 | 1260
GCAGGGACCGGAAGTCCATGGCTCTGCCGCAACCCT | 13400 | 738 | 13700 | 1250

Sequence | ETS1 binding intensity (ETS1 [1]) | RUNX1 binding intensity (RUNX1 [2]) | ETS1 binding intensity (ETS1 [3]) | RUNX1 binding intensity (RUNX1 [4])
GCCCCGGAAGTGGCCCGGCTGTTGGCCGCAGCGGGA | 2810 | 667 | 3480 | 1710
TCAATAAGACAGGATGTTCTCCAACCGCATTAAGCT | 3270 | 854 | 22100 | 2910
ATTTCCATTTCCGGACTCTTCTCCTGCCCGCAGGGC | 2270 | 1220 | 3560 | 3660
TAGCCGTACGGAAATGTTTGTGGTTCTCTGCATCTA | 647 | 912 | 1010 | 1230
CGACAGAGGACACTTCCTTTTGCGGGTGGCGGCGAA | 550 | 697 | 1170 | 1460
GCGCAGGTCCCGGATGTTGCGGACAGTATGAGGCAA | 3250 | 661 | 4560 | 1570
CACCCGAACGGAAACACCTGCGGCTGAGGGGAGGGG | 959 | 989 | 1110 | 938
GAACCACTTCCCTGAAACCATTTACCACATAAATCT | 383 | 1510 | 904 | 2470
CCTCTTGCTGCCTCTTCCTGTGGTCTTTTCTCTGTC | 737 | 1840 | 951 | 2720
CATGACGAAGGGGAAGGATGTGGTTTGAGGGCAGCA | 774 | 847 | 8460 | 1310
TGTCAGCTGCGTTTCCGCGGTCGCGGGTGAGTGTGC | 418 | 752 | 588 | 1360
GGGGCAGCTTCCGGCAGGAGAGCCCGCATTCCCGGC | 903 | 1460 | 771 | 2470
TGTGTAAGAGGAAACACCAAAACCACAAATATGAAA | 736 | 2080 | 3280 | 3530
GTGCAGACAGGAAATAGCTGCTCTGCGGCAGCCCGA | 5830 | 752 | 6350 | 1070
AGTCTAACCAACAAAGGATGTGGTAGGTAAAAGGTT | 1250 | 834 | 2640 | 959
TGGTTCCACCGACCGGAAGGGCCACAAGGATCCCCG | 5280 | 659 | 5560 | 1250
TGACATGGCTTCCGCCTTGGGCTTTGTGGTCTCCCA | 513 | 890 | 1150 | 1760
CTAACCCTGCTTCCTCTTAGTGGTTTCCCCCAACCT | 616 | 1620 | 793 | 3220
